GluA2 TARP mod – GluA2-stargazin AMPA receptor complex modulation. hit rate 3.5% among 40,000. AID 1259245. O88602+P19491. calls only at 30 µM. HEK293 GluA2+stargazin, membrane potential dye (FDSS), glutamate EC50; hits were called plate by plate, in both directions;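 active means any of four per-well response measures lying three or more SD from its plate-wide compound average, in either direction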
GIRK2 act – Activates human GIRK2-containing potassium channels. P48051. HEK293 GIRK2/NPY4 cells, thallium flux fluorescence. activation (% efficacy), % for hits at 75 µM. 34,000 tested, under 10 active;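 active means primary screen hit, no activity in plain HEK293 cells, and in GIRK2-only cells above 5% efficacy rising with concentration; inactive means the rest, including fluorescent compounds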;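 further: efficacy is normalized control-subtracted fluorescence 15 s after thallium addition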
The depositor's hits bear a star; i = inactive; . = no result given; + = active, no number; ! = repeats disagree. The entries come from a sample that favours hits as a whole.

SMILES | GluA2 TARP mod | GIRK2 act
Cc1cccc(NC(=O)CSc2nc3nc(C)cc(C)c3c(=O)[nH]2)c1 | i | .
CCc1ccc(N2C(=O)N(CC(=O)N3CCOc4ccc(C)cc43)C3CS(=O)(=O)CC32)cc1 (configuration not stated) | i | i
COc1ccc(NC(=O)Cn2c3c(c(=O)n(C4CCCCC4)c2=O)CCC3)c(OC)c1 | i | i
COc1ccc(OCC(=O)Nc2ccc(CC(=O)N3CCOCC3)cc2)cc1 | + | i
COc1ccc(C(=O)N2CCN(c3ccc(-c4ccccc4)nn3)CC2)cc1OC | i | i
COc1ccc2nc(-c3ccc(F)c(NC(=O)c4ccccc4OC)c3)cn2n1 | . | i
CC(=O)Nc1cc(C)nn1-c1nc(-c2ccc3c(c2)OCO3)cs1 | i | i
COc1ccc(S(=O)(=O)CCC(=O)N(CCN(C)C)c2nc3ccc([N+](=O)[O-])cc3s2)cc1 | + | .
CC(C)(C)n1nc2c(c1NC(=O)c1cccs1)CSC2 | i | i
COc1ccc(-c2nnc(-c3ccncc3)o2)cc1OC | + | .
COc1ccccc1N1CC(C)Cn2c1nc1c2c(=O)n(Cc2ccc(C)cc2)c(=O)n1C (configuration not stated) | + | .
CC(C)N1CCc2c(sc(NC(=O)c3ccc(F)cc3)c2-c2nc3ccccc3s2)C1 | i | .
CCOc1ccc(CC(=O)N2CC(c3nc(-c4ccsc4)no3)C2)cc1 | . | i
O=C(CSc1nc(-c2ccco2)cc(C(F)(F)F)n1)N1CCCCCC1 | + | .
O=S(=O)(c1cccc(Cl)c1)N1CCN(c2ccc3nnc(-c4ccco4)n3n2)CC1 | i | i
CSc1ncccc1C(=O)N1CCC(CNC(=O)c2snnc2C)CC1 | i | i
COc1ccc(-c2ccc(N3CCC(C(=O)NC4CC4)CC3)nn2)cc1 | + | i
COc1nn(C)cc1C(=O)NCc1n[nH]c(=O)c2ccccc12 | + | i
Cc1n[nH]c(C)c1S(=O)(=O)N1CCN(c2ccc3nnc(C4CC4)n3n2)CC1 | + | i
O=C(CCSc1ccccc1)Nc1cc(-c2cccs2)nn1CCO | + | i
COc1ccc(CCNC(=O)CC2CCCCN2S(=O)(=O)c2ccc(F)cc2)cc1 (configuration not stated) | + | .
COc1ccc(CNC(=O)/C(C#N)=C/N2CCN(Cc3ccc4c(c3)OCO4)CC2)cc1 | + | i
CCCS(=O)(=O)N1CCCc2ccc(NS(=O)(=O)c3cc(C)ccc3OCC)cc21 | i | .
O=C(NCC(c1cccc2ccccc12)N1CCOCC1)c1ccc(Br)o1 (configuration not stated) | + | i
CC(C)CNC(=O)c1cc2c(=O)n(C)c(=O)n(C)c2s1 | i | i
SMILES | GluA2 TARP mod | GIRK2 act
CCSc1nnc(NC(=O)Cn2c(-c3cnccn3)nc3ccccc32)s1 | i | i
CN1CC(NC(=O)NCc2ccc(F)cc2)CC1=O (configuration not stated) | . | i
CN(C)CCCN1C(=O)C(O)=C(C(=O)c2ccco2)C1c1ccccn1 (configuration not stated) | i | i
Cc1cc(C(C)(C)C)cc(S(=O)(=O)Nc2c(C)n(C)n(-c3ccccc3)c2=O)c1C | + | .
O=C(CCc1ccccc1)NCCn1ncc2c(N3CCCC3)ncnc21 | i | i
CCOC(=O)C(C)Sc1nnc(N2CCN(c3ccc(F)cc3)CC2)s1 (configuration not stated) | i | i
CCSc1nn(CC(=O)Nc2cccc(SC)c2)c(N)c1S(=O)(=O)c1ccc(C)cc1 | i | .
CCOc1ccccc1C(=O)NNC(=O)c1ccc(=O)n(Cc2ccccc2)c1 | i | i
COc1ccc(C2NC(=O)NC(C)=C2C(=O)OCc2ccccc2)c(OC)c1 (configuration not stated) | + | .
O=C(c1cccs1)N1CCCSCC1CN1CCOCC1 (configuration not stated) | . | i
O=C(Nc1ccc(F)c(C(F)(F)F)c1)C1CN(C(=O)c2cccs2)C1 | i | i
COc1ccc(S(=O)(=O)N2CCCCC2CC(=O)NC2CCCCCC2)cc1 (configuration not stated) | + | .
O=C(CSc1ccc(F)cc1)N1CC(c2nc(-c3ccsc3)no2)C1 | . | i
CN(C)CCCN(C(=O)c1ccno1)c1nc2ccc(Cl)cc2s1 | . | i
Cc1cc(NC(=O)CCS(=O)(=O)c2ccccc2)n(C)n1 | . | i
CCCCN1CC(c2nc3ccccc3n2CCOc2cccc(C)c2)CC1=O (configuration not stated) | + | .
O=C(Cc1ccc(F)cc1)NNC(=O)c1cccn(Cc2ccc(Cl)c(Cl)c2)c1=O | i | i
CCc1ccc(NCc2cc3ccc(OC)cc3n(CC(=O)Nc3ccccc3F)c2=O)cc1 | i | .
CC(C)Oc1ccc(C(=O)NCC2COC3(CCCCC3)O2)cc1 (configuration not stated) | i | i
CC1CN(c2ccc(Br)cc2)c2nc3c(c(=O)n(CC(=O)O)c(=O)n3C)n2C1 (configuration not stated) | i | .
O=C(NC1CC(=O)N(c2ccccc2)C1)c1ccccc1C(F)(F)F (configuration not stated) | i | .
COc1ccc(-c2nnc(NC(=O)Cc3ccc(C)cc3C)o2)cc1OC | i | i
Cn1c(CSc2nc(N)cc(N)n2)nnc1SCC(=O)NC1CCCCC1 | i | .
CS(=O)(=O)Nc1cccc(NC(=O)COc2ccc3c(c2)C(=O)CC3)c1 | i | i
Cc1cc(N2CCOCC2)nc(N2CCN(C(=O)Cc3cccs3)CC2)n1 | + | i
SMILES | GluA2 TARP mod | GIRK2 act
NC(=O)CSc1nc(-c2ccccc2)c(N)s1 | i | i
CC1(C)CC(=O)C2=C(C1)NC1=C(C(=O)c3ccccc31)C2c1cccnc1 (configuration not stated) | i | .
O=S(=O)(Cc1nc(-c2ccc3c(c2)OCO3)no1)c1ccc(Br)cc1 | i | i
CCC(C)NC(=O)C(=O)Nc1c2c(nn1-c1ccc(Cl)cc1)CSC2 (configuration not stated) | i | i
CCOC(=O)c1sc(NC(=O)c2ccnn2C)nc1-c1ccccc1 | . | i
CCOC(=O)C1C(=O)CC(C)(O)C(C(=O)OCC)C1c1cccs1 (configuration not stated) | i | i
O=C(Nc1ccc(N2CCCS2(=O)=O)cc1)Nc1ccc(Cl)c(Cl)c1 | + | i
O=C(NCC(c1cccc2ccccc12)N1CCOCC1)c1cccc(Br)c1 (configuration not stated) | i | i
COc1ccccc1CC(=O)NCCOc1ccc2nnc(-c3ccc(F)cc3)n2n1 | i | i
COc1cccc(C(CNC(=O)c2ccccc2Br)N2CCOCC2)c1 (configuration not stated) | i | i
O=C1SC(Nc2cccc([N+](=O)[O-])c2)C(=O)N1c1ccc(F)cc1 (configuration not stated) | i | i
Cc1ccccc1-c1ccc(N2CCC(C(=O)NCc3ccco3)CC2)nn1 | + | i
NS(=O)(=O)c1ccc(NS(=O)(=O)c2ccc(NC(=O)C3CCCCC3)cc2)cc1 | i | i
Cc1cc(C(=O)N2CCOCC2)nn1CC(=O)N(C)C1CCN(C)CC1 | i | i
O=C(NCC(O)(c1ccccc1)C1CC1)c1ccc(Br)o1 (configuration not stated) | i | .
Cc1nc2ccccn2c(=O)c1NC(=O)C(C)Oc1ccccc1F (configuration not stated) | i | i
CCCc1cc(=O)n(CC(=O)Nc2cc(OC)ccc2OC)cn1 | i | i
O=C(c1ccc(Br)o1)N1CCOC(c2ccccc2)C1 (configuration not stated) | . | i

High-throughput results as filed in PubChem.
